Screening data deposited in PubChem BioAssay by National Center for Advancing Translational Sciences (NCATS).
Pf Dd2 inh = inhibitors of Plasmodium falciparum Dd2 growth | P. falciparum Dd2 growth, SYBR Green, 72 h | 120,000 tested, 4.3% active | Potency, µM (highest dose often 28.9 µM), for inactives: top-dose activity, negative = inhibition, usual class: inhibitors; active means well fitted inhibition curve with a large enough effect;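 further: plate controls were DMSO vehicle for no effect and reference drug for full effect; nearly all actives have a fitted effect of over 65% in size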
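Readout: SYBR Green fluorescence, 485 nm excitation, 535 nm emission, after ~16 h lysis at 37C. Before that, Dd2-infected red cells (2.5% hematocrit) grew 72 h with compound, 29 uM top final concentration.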
Active calls of the source: *; [ ] = another dose, or the depositor's remark. This is one part of a sample in which hits are shown more often than they occur. Potency means the concentration at half of the fitted maximal effect.

`CC1(C(=O)N2CCC(Cc3ccccc3)CC2)CCOCC1` gave Pf Dd2 inh 2%[44.1 µM].
Screening COc1ccc(-n2nc(C(=O)N(C)c3cccc(C(F)(F)F)c3)c3c4ccccc4n(C)c3c2=O)cc1 returned Pf Dd2 inh 8%.
Cc1ccc(C(C)C)c(OCC(=O)NCC2(N(C)C)CCCCC2)c1 was read as Pf Dd2 inh 2.8µM*.
CCCCN(C(=O)CCn1c(=O)oc2ccccc21)c1ccccc1 was read as Pf Dd2 inh 9%.
Screening O=C1[C@H]2CN(Cc3ccc(F)cc3F)C[C@H]2C(=O)N1Cc1ccc2c(c1)OCO2 returned Pf Dd2 inh -19%.
Screening CCC1CN(C(=O)N2CCC(C(=O)NCCCc3ccccc3)CC2)c2cc(C)ccc2O1 (configuration not stated) returned Pf Dd2 inh inactive.
Screening COc1ccc(C(=O)Nc2ccc(-c3nnc4n3CCCCC4)cc2)cc1 returned Pf Dd2 inh 11%.
`CNC(=O)N1CCCCCCn2c(nnc2-c2ccc(F)cc2)CC1` gave Pf Dd2 inh -12%.
COc1cccc(CC(=O)N2CCC3(CC2)CC(N(C2CC2)S(C)(=O)=O)CCO3)c1 (configuration not stated) was read as Pf Dd2 inh inactive.
For Cc1ccc(Cn2c(C3CCN(C(=O)c4ccccc4Cl)CC3)n[nH]c2=O)cc1 the results were Pf Dd2 inh -19%.
COc1ccc2cc(C(=O)N3CCC4(CC3)CC(c3nc(C)no3)N(C)C4)[nH]c2c1 (configuration not stated) was read as Pf Dd2 inh inactive.
COc1ccccc1NC(=O)Cn1cnc2c(nc3n2CCCCC3)c1=O was read as Pf Dd2 inh 29%.
For O=C1NCCCCCN(Cc2cccnc2)[C@H]2CCC[C@@H]12 the results were Pf Dd2 inh inactive.
For Cc1c(C(=O)Nc2ccc(F)c(Cl)c2)oc2ccc(S(=O)(=O)N(C)C3CCCCC3)cc12 the results were Pf Dd2 inh -26%.
O=C(NCc1cccc(Br)c1)C1CCN(c2cnc3nccnc3c2)CC1 was read as Pf Dd2 inh inactive.
Screening CCc1cccc(NC(=O)c2nnn(Cc3ccc(SC)cc3)c2N)c1 returned Pf Dd2 inh -10%.
`Cc1ccc(NC(=O)Nc2nnc(N(CC(C)C)CC(C)C)s2)cc1Cl` gave Pf Dd2 inh -10%.
Screening CCN(CC)[C@H]1[C@@H]2OC[C@@H](O2)[C@@H](NC(=O)Nc2ccc(OC)cc2)[C@@H]1O returned Pf Dd2 inh -25%[44.1 µM].
Screening COC(=O)c1sc2cccc(F)c2c1S(=O)(=O)Nc1ccc(N(C)C)cc1 returned Pf Dd2 inh 50%.
Screening CC(C)c1noc(-c2cn(C3CCN(C(=O)c4ccc(F)c(F)c4)C3)nn2)n1 (configuration not stated) returned Pf Dd2 inh 44%.
`CN1CC(=O)N(C2CCCNC2)Cc2c(NCCCO)ncnc21` (configuration not stated) gave Pf Dd2 inh 20%.
Screening O=C(C1CCCC1)N1CC2(CCCCN2CC2CC2)Cc2ccccc21 (configuration not stated) returned Pf Dd2 inh -17%.
Screening CCCC(=O)NCC(c1ccc2c(c1)OCO2)N1CCN(c2ccccc2)CC1 (configuration not stated) returned Pf Dd2 inh 0%.
Screening O=C1Nc2ccccc2CC12CCCN2CC1CCOCC1 (configuration not stated) returned Pf Dd2 inh -7%.
Screening Clc1ccc2c(c1)-c1c(cnc3cc(-c4ccccc4)nn13)CO2 returned Pf Dd2 inh 42%.
For CC1=C[C@@H](CN2CCC(C(N)=O)CC2)[C@H](C(C)C)C[C@H]1Cc1nnc(-c2ccccc2F)o1 the results were Pf Dd2 inh inactive.
For CC(C)c1nc2c(c(-c3ccc(O)cc3)n1)CN(C(=O)c1cccc(Cl)c1)CC2 the results were Pf Dd2 inh 4.5µM*.
Cc1cc(NC(=O)COc2ccccc2)cc(-c2nc3ccccc3o2)c1O was read as Pf Dd2 inh 104%.
For COc1ccccc1N1CC2(CN(CCOc3ccccc3)C(=O)O2)C1 the results were Pf Dd2 inh 22%[44.1 µM].
CN1CCCN(C[C@@H]2CN(C(=O)CC3CCC3)C[C@@H]2CO)CC1 was read as Pf Dd2 inh -18%.
COc1ccc(NC(=O)N[C@@H]2C=C[C@@H](c3c(C)nn(CCC#N)c3C)C2)cc1 was read as Pf Dd2 inh inactive.
Screening O=C1N[C@@H]2CCN(S(=O)(=O)c3ccc(Cl)cc3)[C@@H]2C(=O)N1c1ccc(Oc2ccccc2)cc1 returned Pf Dd2 inh -15%.
For O[C@@H]1C[C@@H](c2nnc3n2CCN(C2CCCC2)C3)N(Cc2cccnc2)C1 the results were Pf Dd2 inh 2%.
For Cc1ccc(CN(Cc2cccn2-c2nnc(N3CCCC3=O)s2)C(=O)Nc2ccccc2Cl)cc1 the results were Pf Dd2 inh 11µM*.
Screening CC(=O)N1CCC(N2CCOC[C@H]2c2ncc(-c3ccc(S(C)(=O)=O)cc3)[nH]2)CC1 returned Pf Dd2 inh 16%[44.1 µM].
`O=C(NCc1ccc(F)cc1)c1nc(-c2ccccc2)c2cnccn12` gave Pf Dd2 inh 4µM*.
`O=C(O)Cn1c(-c2cccs2)cc2cc(Cl)ccc21` gave Pf Dd2 inh -15%.
CCOC(=O)c1c(S(=O)(=O)N2CCCC(C(=O)N3CCN(c4cc(C)ccc4C)CC3)C2)c(C)n(C)c1C (configuration not stated) was read as Pf Dd2 inh 1µM*.
`Cn1ncc(CN2CCCC23CCN(c2ccc(C(F)(F)F)cn2)CC3)c1C1CC1` gave Pf Dd2 inh 11µM*.
Screening Cn1nccc1C(=O)N1CCn2c(nnc2[C@@H]2C[C@@H](O)CN2Cc2ccccc2)C1 returned Pf Dd2 inh 13%.
Screening Cc1ccc(Nc2c(-c3cccnc3)nc3ccc(C)cn23)cc1 returned Pf Dd2 inh -12%.
For CN1CCN(C(=O)C[C@@H]2CCNC[C@@H]2Cc2cc(-c3ccccc3)on2)CC1 the results were Pf Dd2 inh inactive.
`Cc1nn2c(c1-c1ccnn1C(C)C)N(C(=O)C(C)C)CCC2` gave Pf Dd2 inh 14%[44.1 µM].
`Cn1c([C@H]2CCN(Cc3cccc(C#N)c3)C2)nc2ccccc21` gave Pf Dd2 inh 10µM*.
CN(C)S(=O)(=O)N1CCN(C(=O)Cn2nc3c(cc2=O)CCCCC3)CC1 was read as Pf Dd2 inh 7%.
`CN1C(=O)Cc2ccccc2C1C(=O)N1CCN(c2ccc(Cl)cc2)CC1` (configuration not stated) gave Pf Dd2 inh inactive.
For O=C(Cc1cccc(Cl)c1)NC1CCN(c2cc(-c3ccccc3)[nH]n2)CC1 the results were Pf Dd2 inh -6%.
O=C(COc1ccccc1)N1CCC2(CC1)CC(N(Cc1ccccc1)C1CC1)CCO2 (configuration not stated) was read as Pf Dd2 inh 3.2µM*.
`COc1ccc(-c2noc(-c3nnn4c3COC(c3cccc(OC)c3)C4)n2)cc1` (configuration not stated) gave Pf Dd2 inh -7%.
Screening O=C(C[C@@H]1O[C@H](CNS(=O)(=O)c2ccccc2)[C@@H](O)[C@H]1O)N1CCN(c2ccc(F)cc2)CC1 returned Pf Dd2 inh inactive.
Screening O=C(/C=C/c1ccco1)Nc1ccc(F)cc1 returned Pf Dd2 inh -14%.
